The record followed here is PubChem BioAssay AID1469 (National Center for Advancing Translational Sciences (NCATS), 2008).

The whole screen tested about 280,000 compounds, of which about 180 (0.064%) were called active. A call without a number means that no potency is given here. Calls follow the shape of the dose curve; as a rule, active = well fitted inhibition curve with a large enough effect; inconclusive = small, poorly fitted or top-dose-only effect, or effect the other way; inactive = flat fitted curve, though single readings scatter. This excerpt belongs to a sample that is enriched for actives.
Potency is read from the fitted curve at half-maximal effect.

The target of the assay is Thyroid hormone receptor beta (Homo sapiens) (UniProt P10828). Description: qHTS for Inhibitors of the Interaction of Thyroid Hormone Receptor and Steroid Receptor Coregulator 2. Also: nearly all actives have a fitted effect of over 50% in size. The conditions noted are these: TRbeta-SRC2 peptide binding, fluorescence polarization, receptor liganded with 1 µM T3; series mostly up to 106 µM. The text has this: NIH Molecular Libraries Probe Production Network [MLPCN]
Thyroid hormone receptor beta (Homo sapiens), sequence (P10828 whole entry, looked up): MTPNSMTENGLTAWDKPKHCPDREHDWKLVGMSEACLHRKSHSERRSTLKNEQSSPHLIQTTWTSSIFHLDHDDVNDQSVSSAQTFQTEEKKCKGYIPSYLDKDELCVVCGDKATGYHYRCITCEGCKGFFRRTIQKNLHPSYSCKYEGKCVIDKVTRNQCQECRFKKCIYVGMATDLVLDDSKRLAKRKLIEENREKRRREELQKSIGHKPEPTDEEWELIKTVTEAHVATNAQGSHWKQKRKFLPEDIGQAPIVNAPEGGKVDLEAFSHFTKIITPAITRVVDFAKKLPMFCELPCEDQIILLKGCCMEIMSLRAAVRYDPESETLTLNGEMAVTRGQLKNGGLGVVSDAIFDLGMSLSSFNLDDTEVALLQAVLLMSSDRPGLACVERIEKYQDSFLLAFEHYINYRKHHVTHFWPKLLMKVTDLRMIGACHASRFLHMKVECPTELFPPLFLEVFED
NIH Chemical Genomics Center [NCGC]
Assay Provider: R. Kip Guy, St. Jude Children's Research Hospital
Thyroid receptor (TR) regulates many homeostatic processes including basal metabolism, cardiovascular function, body weight, and lipid trafficking. TR modulators are potential therapeutics for obesity and hyperlipidemias but current thyroid analogs have undesirable side effects, particularly cardiac stimulation. To identify inhibitors that specifically prevent the interaction of TR with the steroid receptor coregulator 2 (SRC2), a fluorescence polarization assay was screened. This assay detects interaction of the ligand-binding domain of human TRb with a Texas Red labeled SRC2 peptide, corresponding to a 20 amino acid region of the nuclear receptor interaction domain (Arnold et al., 2006). Small molecule inhibitors that block the interaction of TR and SRC2 are detected by a decrease in fluorescence polarization.
Arnold, L. A.; Estebanez-Perpina, E.; Togashi, M.; Shelat, A.; Ocasio, C. A.; McReynolds, A. C.; Nguyen, P.; Baxter, J. D.; Fletterick, R. J.; Webb, P.; Guy, R. K. A high-throughput screening method to identify small molecule inhibitors of thyroid hormone receptor coactivator binding. Sci STKE 2006, p 13.
NCGC Assay Protocol Summary:
For screening, 5 uL/well 0.6 uM TRb and 20 nM SRC2 Texas Red in protein buffer (20mM Tris hydrochloride, 100mM NaCl, 10% glycerol, 1mM EDTA, 0.01% NP-40, 1mM DTT, 1uM T3 and 5% DMSO) was dispensed into black solid 1536-well plates (Grenier) using a solenoid-based dispenser. Following transfer of 23 nL compound or DMSO vehicle by a pin tool, the plates were centrifuged 15 s at 1000 RPM and incubated 5 hr at ambient temperature. The plates were read by an Envision (Perkin Elmer) to detect fluorescence polarization of SRC2 Texas Red (555 nm excitation and 632 nm emission). Data were normalized to unbound (all components except TRb) and bound SRC2 Texas Red controls. In this assay, we provide % activity data for each concentration as well as potencies for the active compounds.
Keywords: NIH Roadmap, MLPCN, MLI, MLSMR, qHTS, NCGC, qHTS, thyroid hormone receptor, steroid receptor coactivator, fluorescence polarization
Background: Quantitative high-throughput screening tests each substance at several concentrations.
Regarding `CC(=O)c1ccc(NC(=O)CSc2nc(-c3ccccc3F)nc3c2c(=O)n(C)c(=O)n3C)cc1`, the Potency result is “inactive”.

As for `Cc1cc(C)cc(Nc2ncnc3onc(-c4ccc(F)cc4)c23)c1`, the Potency result was “inactive”.

Take `CCN(CC)CCNc1ncnc2c1cnn2-c1cc(Cl)ccc1C`: the Potency entry was “inactive”.

Turning to `Cc1ccc(C2c3[nH]c4ccccc4c3CCN2C(=O)c2cccc(C)c2)cc1` (centres undefined), the Potency entry is “inactive”.

For `Clc1cccc(-n2ncc3c(NCCc4ccccc4)ncnc32)c1`, the Potency entry is “inactive”.

`COc1ccccc1-c1noc(CSc2nnc(-c3ccccc3)n2-c2ccc(C)c(C)c2)n1`: the Potency result is “inactive”.

Take `CCc1ccc(C(=O)CC2(O)C(=O)N(CCc3ccccc3)c3ccc(Br)cc32)cc1` (centres undefined): the Potency result is “inactive”.

On to `CCOC(=O)c1c(N)sc(C(C)=O)c1C`, for which the Potency result was “inactive”.

For `CC(=O)N(CCN(C(C)=O)C(C)=O)C(C)=O`, the Potency entry was “inactive”.

Turning to `CC(=O)Nc1ccc(NC(=O)c2cc3sccc3n2Cc2ccc(F)cc2)cc1`, the Potency result is “inactive”.

As for `CC1(C)C(=O)N(Cl)C(=O)N1Cl`, the Potency result was “inactive”.

As for `CCN(CCCNC(=O)c1ccc(Sc2ccc(C)cc2)c(NC(C)=O)c1)c1cccc(C)c1`, the Potency entry was “inactive”.

`COc1ccc(CCNC(=O)c2ccc(CSCc3ccc(C)cc3)o2)cc1OC`: the Potency entry was “inactive”.

In the case of `COc1ccc(Nc2ncc(C(=O)Nc3cc(C)ccc3OC)c3ccccc23)cc1`, the Potency result is “inactive”.

In the case of `O=C(Nc1cccc(-c2nc3ccccc3o2)c1)c1cccc(Br)c1`, the Potency result was “inactive”.

`Cc1ccc(S(=O)(=O)c2nc(-c3cccs3)oc2N2CCCCC2)cc1`: the Potency entry is “inactive”.

With `CCOc1ccc(C2C(=O)N(C3CCCCC3)CC(=O)N2CCC2=CCCCC2)cc1OC` (centres undefined), the Potency result was “inactive”.

As for `CC1CCN(S(=O)(=O)c2ccc3c(ccn3CCC(=O)NCc3ccc(N(C)C)cc3)c2)CC1`, the Potency entry is “inactive”.

`CCCCCCCCCCCCCCCC`: the Potency result is “inactive”.

As to `O=C(Nc1nc2c(s1)CCCC2)c1ccccc1F`, the Potency result was “inactive”.

For the compound `Cc1ccc(N)c(S(=O)(=O)O)c1`, the Potency entry was “inactive”.

Take `COc1ccc(C)cc1NC(=O)C(=O)NCCc1sc(-c2cccc(C)c2)nc1C`: the Potency result was “inactive”.

As for `Cc1ccc(OCC(=O)Nc2ccc(Cl)c(-c3nc4ccccc4[nH]3)c2)cc1C`, the Potency result was “inactive”.

As for `O=C(c1ccc2c(c1)N(Cc1ccccc1)C(=O)c1ccccc1S2(=O)=O)N1CCC(Cc2ccccc2)CC1`, the Potency entry is “inactive”.

With `Cc1ccc(C2C=C(c3ccc(Cl)cc3)Nc3nc(NC(=O)CCC(=O)O)nn32)cc1` (centres undefined), the Potency result was “inactive”.

Take `CC(=O)Nc1ccc2nc(SCCOc3cc(C)cc(C)c3)sc2c1`: the Potency entry was “inactive”.

In the case of `CCOC(=O)C1CCCN(C(=O)Cn2ncc3c(C)n(Cc4ccc(F)cc4)c(C)c3c2=O)C1` (centres undefined), the Potency entry was “inactive”.

As for `COc1ccc(C2Sc3ccccc3NC3=C2C(=O)c2ccccc23)c(OC)c1OC` (centres undefined), the Potency result is “inactive”.

Turning to `COc1ccc(N2CCN(c3cc(C)nc4nncn34)CC2)cc1`, the Potency entry was “inactive”.

Take `CCOc1cc(-c2nnc(SCC(=O)NC3CCCCC3)nc2-c2ccc(OC)c(OCC)c2)ccc1OC`: the Potency result was “inactive”.

`COc1ccc(Cl)cc1-n1c(CCC(=O)O)ccc1-c1ccc(C)cc1`: the Potency result is “inactive”.

Consider `CSc1ccc(CCNC(=O)c2cc(C)nc3c2c(C)nn3-c2cccc(F)c2)cc1`, for which the Potency result was “inactive”.

As to `COc1cccc(CNC(=O)CCC(=O)N2CC3CCCN3c3ccccc32)c1` (centres undefined), the Potency result was “inactive”.

As for `COc1cc(OC)c(NC(=O)N2CC3CCCN3c3ccccc32)cc1Cl` (centres undefined), the Potency entry is “inactive”.

Turning to `Cc1cc(C)c(N)c(Cl)c1`, the Potency result is “inactive”.

For the compound `COc1ccc(C(F)(F)F)cc1NC(=O)c1sc2nc(-c3cccs3)ccc2c1N`, the Potency result is “inactive”.

Consider `COc1ccc(CCNC(=O)CCCCn2c(=O)c3ccccc3n(Cc3ccccc3)c2=O)cc1OC`, for which the Potency entry was “inactive”.

As to `Cn1c(=O)c2c(-c3ccccc3Br)n(Cc3ccccc3)cc2n(C)c1=O`, the Potency entry was “inactive”.

On to `CC(C)Cn1c(-c2ccc(S(=O)(=O)N3CCOCC3)cc2)csc1=Nc1cc(Cl)ccc1Cl`, for which the Potency result is “inactive”.

For the compound `CN1CCN(c2oc(-c3ccc(COc4ccc(Cl)cc4)o3)nc2C#N)CC1`, the Potency result was “inactive”.

On to `CC1CCCCC1NC(=O)/C(C#N)=C/C=C/c1ccccc1[N+](=O)[O-]` (centres undefined), for which the Potency was 39.8 µM (active).

With `COc1ccc(OCCCn2c(C)nc3cc(C)c(C)cc32)cc1`, the Potency entry is “inactive”.

As to `CCOc1ccccc1CNC(=O)Nc1cn(CC(C)C)c(=O)c2ccccc12`, the Potency result was “inactive”.

Take `CCOC(=O)c1c(C)oc2nc(C)nc(N(CC(C)C)CC(C)C)c12`: the Potency entry was “inactive”.

Consider `O=S(=O)(c1ccc2nc(NCc3ccccc3Cl)ccc2c1)N1CCCCC1`, for which the Potency result was “inactive”.

Turning to `Clc1ccc(CSc2nncn3c2cc2occc23)cc1`, the Potency result is “inactive”.

As to `COc1ccc2c(c1)Cc1sc(NC(=O)c3ccccc3Br)nc1-2`, the Potency entry was “inactive”.

On to `CCOc1cccc2sc(N3CCN(C(=O)C4CC4)CC3)nc12`, for which the Potency result was “inactive”.

With `CCc1ccc(NC(=O)c2sc3nc4c(cc3c2N)CN(CC)CC4)cc1`, the Potency entry was “inactive”.

As to `COc1ccccc1N1CCN(C(CNC(=O)C(=O)NCc2ccc(C)cc2)c2cccnc2)CC1` (centres undefined), the Potency result was “inactive”.

With `Cc1cccc(Cn2c(SCc3ccc(C(=O)N4CCC(C)CC4)cc3)nc3ccncc32)c1`, the Potency entry was “inactive”.

As for `CCOc1ccccc1NC(=O)Cn1c2ncccc2c(=O)n1-c1ccc(C)c(C)c1`, the Potency entry is “inactive”.

For the compound `CCOc1cc(C2C(C(=O)OC)=C(C)NC3=C2C(=O)c2ccccc23)ccc1O` (centres undefined), the Potency entry was “inactive”.

As to `CCOC(=O)c1c(C)oc2nc(C)nc(N3CCN(c4ccc(OC)cc4)CC3)c12`, the Potency result is “inactive”.

Regarding `CCCS(=O)(=O)c1c(Nc2ccccc2C)sc(C(=O)c2ccccc2)c1N`, the Potency result was “inactive”.

For the compound `CCN(CC)c1ccc(NC(=O)CN2CCN(CC(=O)Nc3ccc(Cl)cc3)CC2)cc1`, the Potency result was “inactive”.

For `COc1ccc(NC(=O)C2CCN(c3ccc(Sc4ccc(C)cc4)nn3)CC2)c(OC)c1`, the Potency result is “inactive”.

As to `CCN(CC)S(=O)(=O)c1nnc(NC(=O)COc2ccccc2Cl)s1`, the Potency entry was “inactive”.

Turning to `O=C(C1CCC(Cn2c(=O)c3sccc3n(Cc3ccccc3F)c2=O)CC1)N1CCCCC1` (centres undefined), the Potency entry was “inactive”.

As for `COc1ccc(N2CCN(S(=O)(=O)CCNC(=O)C(c3ccccc3)c3ccccc3)CC2)cc1`, the Potency result was “inactive”.

With `COc1cccc(-c2nc(CS(=O)(=O)CC(=O)N3CCN(c4cc(C)ccc4C)CC3)c(C)o2)c1`, the Potency entry was “inactive”.

With `CC(C)c1ccc(NC(=O)c2ccc(Cn3nc(N4CCN(c5ccccc5)CC4)ccc3=O)o2)cc1`, the Potency result was “inactive”.

As to `Cc1ccc(OCCSc2nc(-c3cccs3)nc3cc(=O)[nH]n23)cc1Cl`, the Potency result is “inactive”.

On to `CCOC(=O)Cn1c(=O)n(-c2ccccc2OC)c2nc(-c3cccc(F)c3)nc(C(N)=O)c21`, for which the Potency result is “inactive”.
